Publication PMC8384837, “Expanding the binding specificity for RNA recognition by a PUF domain”

Key:
Assay in all cases: yeast three-hybrid, YBZ-1, SC-Leu-His + 0.5 mM 3-AT, 4 days
Conditions in all cases: tags: N-Gal4 AD-HA kept; label: inside an RPR1-promoter hybrid RNA with tandem MS2 sites; ssRNA
PUM1 PUF domain R4-EYG = PUM1 PUF domain R4-EYG (Homo sapiens, UniProt Q14671 828-1176, N971E;H972Y;Q975G)
Method in brief: (§1)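 Sequencing with Illumina followed PCR amplification of the repeat regions from transformants grown four days on SC-Leu (input) or SC-Leu-His + 0.5 mM 3-AT (selection). The transformants were strain YBZ-1 with a LexA–MS2 coat fusion and a HIS3 reporter, carrying Pumilio-1 PUF domain libraries and matching RNA elements. The interaction score is the log change in variant frequency from input to selection, computed in log2 with a pseudocount of 1 for absent variants.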

PUM1 PUF domain R7-RTQ = PUM1 PUF domain R7-RTQ (Homo sapiens, UniProt Q14671 828-1176, S1079R;N1080T;E1083Q)
Method in brief: as §1

PUM1 PUF domain R7-ISK = PUM1 PUF domain R7-ISK (Homo sapiens, UniProt Q14671 828-1176, S1079I;N1080S;E1083K)
Method in brief: as §1

PUM1 PUF domain R3-YWW = PUM1 PUF domain R3-YWW (Homo sapiens, UniProt Q14671 828-1176, C935Y;R936W;Q939W)
Method in brief: as §1

PUM1 PUF domain R3-FCG = PUM1 PUF domain R3-FCG (Homo sapiens, UniProt Q14671 828-1176, C935F;R936C;Q939G)
Method in brief: as §1

PUM1 PUF domain R3-DRE = PUM1 PUF domain R3-DRE (Homo sapiens, UniProt Q14671 828-1176, C935D;Q939E)
Method in brief: as §1

PUM1 PUF domain R3-WCR = PUM1 PUF domain R3-WCR (Homo sapiens, UniProt Q14671 828-1176, C935W;R936C;Q939R)
Method in brief: as §1

PUM1 PUF domain R3-PFF = PUM1 PUF domain R3-PFF (Homo sapiens, UniProt Q14671 828-1176, C935P;R936F;Q939F)
Method in brief: as §1

PUM1 PUF domain R5-QKR = PUM1 PUF domain R5-QKR (Homo sapiens, UniProt Q14671 828-1176, C1007Q;R1008K;Q1011R)
Method in brief: as §1

PUM1 PUF domain R7-CFP = PUM1 PUF domain R7-CFP (Homo sapiens, UniProt Q14671 828-1176, S1079C;N1080F;E1083P)
Method in brief: as §1

With “GGCUAGAACUAGUGGAUCCCCCGGCGCCCGGCGGCUCGAGCCCGGGUAAGUGUAUAUAGUCUGCAUGCCGCCGGGCGCCAUGCCUGCAGGUCGACUCUAGAAAACAUG” the binding signal (PUM1 PUF domain R4-EYG) was 1.12 log2 enrichment (interaction score).

With “GGCUAGAACUAGUGGAUCCCCCGGCGCCCGGCGGCUCGAGCCCGGGUAAGUUUAAAUAGUCUGCAUGCCGCCGGGCGCCAUGCCUGCAGGUCGACUCUAGAAAACAUG” the binding signal (PUM1 PUF domain R7-RTQ) was 4.75 log2 enrichment (interaction score) and the binding signal (PUM1 PUF domain R7-ISK) was 2 log2 enrichment (interaction score).

“GGCUAGAACUAGUGGAUCCCCCGGCGCCCGGCGGCUCGAGCCCGGGUAAGUGUAAGUAGUCUGCAUGCCGCCGGGCGCCAUGCCUGCAGGUCGACUCUAGAAAACAUG” was tested, and the binding signal (PUM1 PUF domain R3-YWW) was 4.57 log2 enrichment (interaction score), the binding signal (PUM1 PUF domain R3-FCG) was 5.32 log2 enrichment (interaction score) and the binding signal (PUM1 PUF domain R3-DRE) was 5.66 log2 enrichment (interaction score). The binding signal (PUM1 PUF domain R3-WCR) was 4.82 log2 enrichment (interaction score).

For “GGCUAGAACUAGUGGAUCCCCCGGCGCCCGGCGGCUCGAGCCCGGGUAAGUGUAAUUAGUCUGCAUGCCGCCGGGCGCCAUGCCUGCAGGUCGACUCUAGAAAACAUG”, the binding signal (PUM1 PUF domain R3-PFF) was 3.19 log2 enrichment (interaction score) and the binding signal (PUM1 PUF domain R3-WCR) was 1.63 log2 enrichment (interaction score).

For “GGCUAGAACUAGUGGAUCCCCCGGCGCCCGGCGGCUCGAGCCCGGGUAAGUGUCAAUAGUCUGCAUGCCGCCGGGCGCCAUGCCUGCAGGUCGACUCUAGAAAACAUG”, the binding signal (PUM1 PUF domain R5-QKR) was 5.65 log2 enrichment (interaction score).

“GGCUAGAACUAGUGGAUCCCCCGGCGCCCGGCGGCUCGAGCCCGGGUAAGUAUAAAUAGUCUGCAUGCCGCCGGGCGCCAUGCCUGCAGGUCGACUCUAGAAAACAUG” was tested, and the binding signal (PUM1 PUF domain R7-CFP) was 2.42 log2 enrichment (interaction score).

“GGCUAGAACUAGUGGAUCCCCCGGCGCCCGGCGGCUCGAGCCCGGGUAAGUGUAAAUAGUCUGCAUGCCGCCGGGCGCCAUGCCUGCAGGUCGACUCUAGAAAACAUG” was tested, and the binding signal (PUM1 PUF domain R4-EYG) was 3.15 log2 enrichment (interaction score), the binding signal (PUM1 PUF domain R3-FCG) was 0.82 log2 enrichment (interaction score) and the binding signal (PUM1 PUF domain R3-PFF) was 1.1 log2 enrichment (interaction score).

With “GGCUAGAACUAGUGGAUCCCCCGGCGCCCGGCGGCUCGAGCCCGGGUAAGUGUACAUAGUCUGCAUGCCGCCGGGCGCCAUGCCUGCAGGUCGACUCUAGAAAACAUG” the binding signal (PUM1 PUF domain R4-EYG) was 0.47 log2 enrichment (interaction score).
